FLuc counter – qHTS profiling assay for firefly luciferase inhibitor/activator using purifed enzyme and Km concentrations of substrates (counterscreen for miR-21 project); Luciferin 4-monooxygenase (Photinus pyralis), P08659; purified FLuc, Km substrates, luminescence inhibition; AID 588342, 2011; actives 6.9% (n = 360,000); Potency, µM (titrated, usually from 57.5 µM), for the others: at the top dose activity change, negative = inhibition, actives largely listed as inhibitors;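 note: plate controls were vehicle for no effect and reference inhibitor for full effect; nearly all actives have a fitted effect of over 55% in size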
Target sequence (P08659 whole entry, looked up): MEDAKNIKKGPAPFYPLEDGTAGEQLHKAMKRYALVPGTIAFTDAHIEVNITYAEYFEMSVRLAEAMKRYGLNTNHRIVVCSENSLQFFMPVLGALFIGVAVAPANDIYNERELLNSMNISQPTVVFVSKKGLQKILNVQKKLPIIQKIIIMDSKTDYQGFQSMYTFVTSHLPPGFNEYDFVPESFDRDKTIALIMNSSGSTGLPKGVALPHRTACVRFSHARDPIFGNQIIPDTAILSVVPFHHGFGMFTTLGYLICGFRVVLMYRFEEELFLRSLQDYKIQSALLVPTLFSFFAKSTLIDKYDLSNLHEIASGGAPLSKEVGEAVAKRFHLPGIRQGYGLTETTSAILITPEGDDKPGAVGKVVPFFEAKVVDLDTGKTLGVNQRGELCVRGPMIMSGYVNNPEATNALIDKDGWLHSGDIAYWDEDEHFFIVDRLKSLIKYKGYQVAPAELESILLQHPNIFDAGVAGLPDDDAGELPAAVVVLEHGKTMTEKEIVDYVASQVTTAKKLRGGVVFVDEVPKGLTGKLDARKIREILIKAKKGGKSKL
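Purified P. pyralis luciferase (10nM final) with 10uM D-luciferin and 10uM ATP (Km levels) in 50mM Tris acetate pH 7.5, 10mM Mg acetate, 0.01% Tween-20, 0.05% BSA; qHTS 6-point titration, ~60 µM downward; luminescence read.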
NPC1 promoter act – qHTS Assay for NPC1 Promoter Activators. Huh7 NPC1 promoter luciferase reporter, 24 h. actives 2.4% (n = 320,000). Potency, µM (titrated, usually from 9.22 µM), for inactives: at the top dose activation, hits mostly activators; note: % of control where 0% means no effect; nearly all actives have a fitted effect of over 60% in size
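Luminescence from an NPC1 promoter-driven luciferase reporter in stably transfected Huh7 cells was measured after 24 h compound treatment at 37 °C, followed by 10 min ambient incubation with luciferase detection reagent.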
SMN2 splice enh – qHTS Assay for Enhancers of SMN2 Splice Variant Expression | HEK293 SMN2-luciferase splicing reporter, luminescence, 30-36 h | Potency, µM (series often up to 46.1 µM), inactives show at the highest dose activity change, positive = activation, most hits filed as activators | actives 2.8% (n = 210,000); note: % of control where 0% means no effect; nearly all actives have a fitted effect of over 55% in size
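HEK293 cells carry an SMN2 minigene-luciferase reporter in which exon 7 inclusion puts luciferase in frame. Cells were seeded at 2000 cells/well, attached for 10-12 hours, then exposed to compounds for 30-36 hours at 37C before ONE-Glo luminescence.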
ELG1 genotoxic – qHTS screen for small molecules that induce genotoxicity in human embryonic kidney (HEK293T) cells expressing luciferase-tagged ELG1 | HEK293T ELG1-luciferase reporter, luminescence, 16 h | Potency, µM (highest dose often 46 µM), for inactives: at the top dose activity change, positive = activation, hits mostly activators | actives 1.3% (n = 330,000) | AID 504466, 2011; note: % of control where 0% means no effect; nearly all actives have a fitted effect of over 60% in size
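HEK293T cells expressing luciferase-tagged ELG1 were exposed to compound or DMSO vehicle for 16 hr at 37 °C and 5% CO2. Luciferase activity was then measured with ONE-Glo after 30 min at room temperature.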
Rab9 prom act – qHTS Assay for Rab9 Promoter Activators; Huh7 Rab9 promoter-luciferase reporter, luminescence, 24 h; Potency, µM (top dose mostly 9.22 µM), without a hit: at the highest dose activation, negative = inhibition, most hits filed as activators; actives 2.8% (n = 320,000); AID 485297, 2010; note: % of control where 0% means no effect; nearly all actives have a fitted effect of over 60% in size
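Cells were plated at 1500 per well in reduced-serum medium with 10% FBS and left 2 h. Compound in DMSO was then added for 24 h at 37 °C. Reporter signal was read by luminescence after 10 min with luciferase detection reagent.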
Active calls of the source: *; ? = inconclusive; . = no result given; [ ] = dose if it differs, or a comment. Sampled rows, rich in hits. Any-hit rate of the full collection: about 7.4%. Calls come from the whole dose curve; as a rule, active = well fitted curve in the direction sought with a large enough effect; inconclusive = small, poorly fitted or top-dose-only effect, or another doubt; inactive = no such curve, though single readings can be large; an effect the other way counts as inactive or inconclusive. Potency is the fitted concentration of half-maximal effect.

SMILES | FLuc counter | NPC1 promoter act | SMN2 splice enh | ELG1 genotoxic | Rab9 prom act
O=C1CCCCC1C(=O)c1cn(-c2ccc(Cl)c(Cl)c2)nn1 (centres undefined) | 0.85µM* | 11% | 14µM* | ? | 24%
CCOC(=O)CSc1nnc(NC(=O)c2cccc([N+](=O)[O-])c2)s1 | 11µM* | 0% | -1% | -1% | -3%
Cc1ccc(C(=O)Nc2ccc3c(c2)nc2n3CCSC2)cc1 | 2.7µM* | 0.71µM* | . | ? | 0.56µM*
O=C(CSc1nc(-c2ccccc2)cc(=O)[nH]1)N1CCc2ccccc21 | 2% | 0% | 16% | -11% | -4%
COc1ccc2oc(=O)c(C(=O)Nc3cccc(C)c3)cc2c1 | 3µM* | 4µM* | . | 8.2µM* | 1.6µM*
CC(C)(C)c1ccc(OCC(=O)Nc2ccncc2)cc1 | 6µM* | -2% | . | -6% | 1%
O=C(c1cc(-c2ccncc2)nc2ccccc12)N1CCN(c2ccccc2O)CC1 | ? | -5% | . | -17% | 0%
O=C(CSc1ccc2ccccc2n1)NCc1ccc2c(c1)OCO2 | ? | -5% | -21% | 0% | -7%
COc1ccccc1NS(=O)(=O)c1cc(NC(=O)Cc2n[nH]c(=O)c3ccccc23)ccc1Cl | . | . | . | -9% | .
CC(C)N=c1scc(-c2cccs2)n1/N=C/c1ccc(O)c(O)c1O | 24µM* | 2% | 3%[1.84 µM] | ? | 5%
COc1ccc(NC(=O)c2cc3nc(-c4ccc(Cl)c(Cl)c4)cc(C(F)(F)F)n3n2)c(OC)c1 | 1% | . | 4% | . | .
CCOc1ccccc1N(C)C(=O)c1sc2nc3n(c(=O)c2c1C)CCCC3 | -12% | . | . | . | .
CCCCNS(=O)(=O)c1ccc2nc(-c3cccnc3)cc(C(=O)NCC(OC)OC)c2c1 | 0% | 2% | . | 8% | -7%
CCCn1c(-c2ccc(F)cc2)nc2c(N3CCN(C)CC3)nc(C)nc21 | . | . | -11% | . | .
Cc1ccc(NC(=S)N2CCC(O)CC2)c(C)c1 | -3% | -8% | -4% | -4% | -1%
O=[N+]([O-])c1nn(-c2ccccc2)n(O)c1=NCc1ccc2c(c1)OCO2 | ? | -2% | -8% | 9% | 2%
O=C(CN1C(=O)c2cccc3cccc1c23)NC1CCCC1 | -2% | -4% | . | 11% | -2%
Cc1cc(NC(=O)c2ccc3c(c2)OCO3)ccc1NC(=O)c1ccccc1 | ? | 15% | . | ? | 14%
COC(=O)C1=C(C)NC(C)=C(C(=O)OC)C1/C=C/c1ccccc1 | 1% | -2% | 26% | 16µM* | -1%
CCCCCCOc1ccc(/C(N)=N/O)cc1 | 12µM* | 2.5µM* | 26% | ? | 1.6µM*
Cc1nnc(N/N=C/c2ccc(-c3ccccc3F)o2)n1N | 21µM* | 28% | . | ? | ?
CCOc1ccccc1CNC(=O)CCCN1C(=O)c2cccnc2Oc2ccc(Cl)cc21 | -12% | . | . | . | .
COc1cc(OC)cc(C(=O)Nc2cc(NC(=O)c3ccco3)ccc2OC)c1 | ? | -2% | -26% | -2% | 14%
Cc1ccc2c(c1)c1ncnc(N3CCN(c4ccccc4)CC3)c1n2C | -15% | -1% | 5% | -2% | -9%
CCCn1nnnc1SCC(=O)N1CCCc2ccccc21 | ? | -5% | -7% | 15µM* | -2%
SMILES | FLuc counter | NPC1 promoter act | SMN2 splice enh | ELG1 genotoxic | Rab9 prom act
O=C(CSc1ccccc1C(=O)NCc1ccccc1)NC1CCCCCCC1 | 24µM* | -3% | -37% | -5% | -4%
CCC(NC(=O)Cc1c(C)c2cc3c(cc2oc1=O)OC(C)(C)CC3)C(=O)O (centres undefined) | 21µM* | 3.2µM* | . | 10% | 2µM*
Cc1ccc(C(=O)/C=C/Nc2ccc3c(c2)OCO3)cc1 | 0.27µM* | 0.71µM* | ? | ? | 0.71µM*
COC(=O)c1cc(Nc2cc(C)c3ccc(O)cc3n2)cc(C(=O)OC)c1 | 0% | 0% | . | 5% | 10%
Nc1cccc(-c2ccc(CO)o2)c1 | 17µM* | 0% | . | 8% | 0%
COc1cc(NC(=O)CCc2c(C)nn(-c3ccc4nncn4n3)c2C)cc(OC)c1OC | -2% | . | . | . | .
COc1cc(OC)cc(C(=O)Nc2cc(C)on2)c1 | 4% | -1% | . | 3% | -2%
COc1cccc(-c2nccc(-n3ccnc3)n2)c1 | . | . | 13µM* | . | .

Compound activity: PubChem, National Center for Advancing Translational Sciences (NCATS)
